Bioassay records as filed in PubChem.
In the library only some 4.2% were active in any assay of this set; here they are far more common.
hgDAF-12 ag: activates the H. glycines DAF-12 receptor ligand-binding domain; actives 1.8% (n = 370,000); HEK293 GAL4-hgDAF12 UAS-luciferase reporter, agonist luminescence; normalized to butyrate control; activation, % at 6.8 µM;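 active = activation above a cutoff set at the mean of all screened compounds plus 3 SD, cut at about 10% in these data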;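 also: 0% = DMSO wells and 100% = sodium butyrate wells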
ssDAF-12 act: activates DAF-12 receptor from parasite S. stercoralis | HEK293 ssDAF-12/GRIP1 lit1-tk-luc reporter, luminescence; % of 3 µM dafachronic acid response | activation, % at 6.8 µM | actives 1% (n = 370,000) | AID 652126;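 active = activation above the mean over all tested compounds plus 3 SD, cut at about 0.9% in these data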;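 also: 0% = DMSO-only wells and 100% = 3 µM delta7-dafachronic acid wells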
DAX1 inh: blocks DAX1 repression of SF-1 activated StAR promoter. actives 1.1% (n = 370,000). AID 652010. HEK293T StAR-luciferase reporter, SF-1/DAX-1 repression relief. inhibition, % at 6.8 µM;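 active = inhibition above the mean over all tested compounds plus 3 SD, cut at about 3.6% in these data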;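 also: 0% = DAX-1 cells with DMSO and 100% = cells lacking DAX-1 with DMSO; higher inhibition means more luminescence from relief of DAX-1 repression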
hcDAF12 agonist: activates DAF-12 receptor from parasite H. contortus; HEK293 hcDAF-12 lit1-tk-luc reporter, luminescence; 0% DMSO, 100% Δ7-dafachronic acid; activation, % at 6.8 µM; actives 1.4% (n = 370,000); AID 652067;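 active = activation above the mean of all tested compounds plus 3 SD, cut at about 5.5% in these data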;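 also: 100% = response to 3 µM Δ7-dafachronic acid high control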
esBAF inh: inhibitors of esBAF chromatin remodeling in mouse ES cells | reporter increase, % at 12.5 µM | actives 2% (n = 350,000) | AID 602393 | Bmi1-luciferase knock-in reporter, 24 h; 100% = twice the neutral-well signal; in the data active = activation above about 40%;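 also: 0% = median of the plate's neutral control wells and 100% = double that signal; a rise in the Bmi1 reporter signal indicates esBAF inhibition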
Wnt act: activates Wnt/beta-catenin signaling in a reporter cell assay. activator, plate reader. activation, % at 9.35 µM. actives 1.2% (n = 300,000). AID 743398; in the data active = activation above about 30%, passing the limit was not always enough;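 also: 0% = neutral control wells and 100% = positive control wells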
* hit, by the source's call.

`C[C@H]1CN([C@@H](C)CO)C(=O)Cc2cc(NC(=O)C3CCCCC3)ccc2O[C@@H]1CN(C)C(=O)Nc1ccc2c(c1)OCO2` gave esBAF inh 42*.
`O=c1c2cc(N3CCOCC3)ccc2[nH]c(=S)n1CC1CCCO1` (stereo not given) gave hgDAF-12 ag 3, ssDAF-12 act 0.9*, DAX1 inh 0, hcDAF12 agonist 0 and esBAF inh 28.
Screening Cc1cccc(OCCNc2ncccc2[N+](=O)[O-])c1 returned hgDAF-12 ag 9, ssDAF-12 act 0, DAX1 inh 1, hcDAF12 agonist 1, esBAF inh 74* and Wnt act 3.
Screening CCC(C)c1ccc(NC(=O)C2CC3CCC2C3)cc1 (stereo not given) returned hgDAF-12 ag 7, ssDAF-12 act -1, DAX1 inh 1, hcDAF12 agonist 1 and Wnt act 26.
`C[C@H](CO)N1C[C@H](C)[C@@H](CN(C)S(=O)(=O)c2cn(C)cn2)Oc2cc(C#Cc3ccccc3)ccc2S1(=O)=O` gave esBAF inh -3.
`CCC(=O)NC(c1ccccc1)c1nc2ccccc2[nH]1` (stereo not given) gave hgDAF-12 ag 3, ssDAF-12 act -1, DAX1 inh 1, hcDAF12 agonist 2 and esBAF inh 49*.
Screening O=C(COC(=O)COc1ccccc1[N+](=O)[O-])Nc1ccc(S(=O)(=O)N2CCCCC2)cc1 returned hgDAF-12 ag 2, ssDAF-12 act 1.2*, DAX1 inh 0, hcDAF12 agonist 2 and esBAF inh -5.
CC1(c2ccccn2)Nc2ccccc2-c2nc3ccccc3n21 (stereo not given) was read as hgDAF-12 ag 11*, ssDAF-12 act 0, DAX1 inh 1, hcDAF12 agonist 2, esBAF inh 36 and Wnt act 21.
Screening CCCc1cc(C(=O)Nc2cc(OC)ccc2OC)cs1 returned hgDAF-12 ag 5, ssDAF-12 act 1.2*, DAX1 inh 1, hcDAF12 agonist 5, esBAF inh 5 and Wnt act 6.
CN(C)CCNC(=O)c1sc2cccc(F)c2c1Cl was read as hgDAF-12 ag 8, ssDAF-12 act -1, DAX1 inh 2, hcDAF12 agonist 2, esBAF inh -2 and Wnt act 6.
For CC1SCC(=NOCc2ccccc2)CS1 (stereo not given) the results were hgDAF-12 ag 2, ssDAF-12 act 1, DAX1 inh 0, hcDAF12 agonist 2 and Wnt act 48*.
For COCc1cn(CC[C@@H]2CC[C@@H](NC(=O)CCN3CCCCC3)[C@H](CO)O2)nn1 the results were esBAF inh 1.
CCOc1ccc(CN(C)CC(=O)Nc2cc(OC)c([N+](=O)[O-])cc2C)cc1 was read as hgDAF-12 ag -8, ssDAF-12 act 1.2*, DAX1 inh -1, hcDAF12 agonist 4 and Wnt act -2.
Screening CCCN(C)C[C@@H]1Oc2ncc(-c3cccc(C(=O)N(C)C)c3)cc2C(=O)N([C@@H](C)CO)C[C@@H]1C returned esBAF inh 2.
CCn1cc(C(=O)NCCCN2CCN(C)CC2)c(=O)c2cc(S(=O)(=O)N3CCc4ccccc4C3)ccc21 was read as hgDAF-12 ag -2, ssDAF-12 act 1.5*, DAX1 inh 0, hcDAF12 agonist 1 and Wnt act 0.
Screening O=c1sc(Nc2ccccc2)nc2ccccc12 returned hgDAF-12 ag -3, ssDAF-12 act -1, DAX1 inh 0, hcDAF12 agonist -2 and Wnt act 0.
Screening CC1CCN(c2ccc(NC(=O)c3cccnc3Cl)cc2)CC1 returned hgDAF-12 ag 12*, ssDAF-12 act -1, DAX1 inh 1, hcDAF12 agonist 0 and Wnt act 26.
`O=C(Nc1ccc(F)cc1)Nc1ccc2c(c1)[C@H]1C[C@@H](CC(=O)N3CCOCC3)O[C@H](CO)[C@H]1O2` gave esBAF inh -2.
